# The panel holds about 83,000 compounds, 20% with a hit somewhere; the sample as a whole holds those more often.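 The test compound was applied at a single concentration to cells in 96-well plates for 48 hours, and percent growth was recorded.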 Unmarked numbers belong to inactive results. The source made the active and inactive calls.
# System: UACC-62 melanoma
# Assay: NCI-60 one-dose screen, 48 h (100 = growth as untreated, 0 = no growth, -100 = all killed)
# Conditions: 10 µM unless noted
# Protocol: Growth inhibition of the UACC-62 human tumor cell line is measured as a screen for anti-cancer activity. Cells are grown in 96 well plates and exposed to the test compound for 48 hours. Compounds are tested at a single concentration, which is 10^-5 M for most compounds. The reported endpoint is percent growth (GI% or GIPRCNT), where numbers from 0 - 100% represent growth inhibition, and numbers from -100% - 0 represent cell death. For example, a value of 40 represents 60% growth inhibition. A value of 0 means no net growth occurred over the course of the experiment. A value of -40 indicates 40% of cells at the beginning of the experiment died by the end of the experiment. A value of -100 means all cells are dead at the end of the experiment.
# NCI-60 Human Tumor Cell Lines Screen was performed using the standard one-dose NCI protocol, which is described in more detail at https://dtp.cancer.gov/discovery_development/nci-60/default.htm.
# Compounds with GIPRCNT values below 10 were considered active. Activity score was based on GIPRCNT using the following formula: […]
# Score is 0 for GIPRCNT values of 100 or above, 50 for GIPRCNT values of 0, and 100 for GIPRCNT values of -100.
row,Structure (SMILES),growth
1,O=C(NNC(=O)c1ccc(NC(=O)c2ccccn2)cc1)Nc1ccc2ccccc2c1,108%
2,O=C(C1=Cc2cc3ccccc3n2Cc2cnnn21)c1ccc(O)cc1,32.9%
3,O=C(O)c1cn(C2CC2)c2cc(N3CCN(C(=O)Nc4nc(-c5ccc(Br)cc5)cs4)CC3)c(F)cc2c1=O,-1.55% (active)
4,CC1CCN(C(=O)CCCl)c2ccccc21 (stereo not given),89.7%
5,Cc1ccc2nc(/C(C#N)=C(/CCCO)NC(Cc3ccccc3)C(=O)OCc3ccccc3)[nH]c(=O)c2c1 (stereo not given),99.1%
6,CN(CCCNC(=O)Cc1ccc2ccc3cccc4ccc1c2c34)CCCNc1cc(-c2ccc3ccccc3c2)nc2ccccc12,-51.6% (active)
7,C=CCN1C(=O)c2cccc3c(N4CCOCC4)ccc(c23)C1=O,-24.7% (active)
8,COC1=C(C)C(=O)N2[C@@H]1[C@H](c1ccccc1)OC21C=CC(=O)C=C1,-55.2% (active)
9,C[C@H](CCCC(=O)NCC#CCN1CCN(C)CC1)[C@H]1CC[C@H]2[C@@H]3CC[C@@H]4CC(=O)CC[C@]4(C)[C@H]3CC[C@]12C,97.7%
10,N#Cc1cncc(-c2ccc3ncnc(Nc4cccc(Cl)c4)c3c2)c1,81.7%
11,CSC(SC)=C(C#N)c1nc2ccccc2s1,9.44% (active)
12,Cc1nc2ccccc2c(/C=C/c2ccccc2)c1C(=O)/C=C/c1ccccc1,29.8%
13,C/C(=N\O)c1ccc(NC(=O)CSc2nnc(-c3cc(-c4ccc(S(N)(=O)=O)cc4)nc4ccccc34)n2-c2ccccc2)cc1,62.4%
14,O=C(/C=C/c1cccc(Cl)c1Cl)Nc1ncc(Cc2ccccc2Cl)s1,42.7%
15,Cc1ccc(-c2nc3nc(-c4ccccc4)nc(N4CCCN(S(C)(=O)=O)CC4)c3o2)cc1,81.7%
16,Cc1c2ccncc2c(C)c2c1c1cc(CO)ccc1n2C,-54.2% (active)
17,CCOC(=O)C1=C(C)/C(=C\c2[nH]c(C)c(C(=O)OCC)c2C)N=C1C,90.9%
18,CN1C(=O)/C(=C2\SC(=Nc3ccccc3)N(Nc3ccccc3)C2=O)c2ccccc21,81.3%
19,Oc1c(CN2CCCC2)cc(CSCc2ccccc2)c2cccnc12,-19.5% (active)
20,OCCNCCNC(Cc1ccc(Cl)cc1)c1ccccc1 (stereo not given),59.7%

row,Structure (SMILES),growth
1,CN(C)CCN1C(=O)c2cccc3c(/C=C/CN4C(=O)c5cccc6cccc(c56)C4=O)ccc(c23)C1=O,98.7%
2,CN1CCN(Cc2ccc(NC(=O)c3cncc(C#Cc4cnc(N)c5ccc(F)cc45)c3)cc2C(F)(F)F)CC1,20.6%
3,COc1ccc(/C=C2\COc3ccc(O)cc3C2=O)cc1,85.7%
4,C=C1CC[C@@H]2[C@](C)(COC(C)=O)[C@H](OC(C)=O)CC[C@@]2(C)[C@@H]1CC(Nc1ccc(S(=O)(=O)NC(C)=O)cc1)C1=CCOC1=O (stereo not given in full),-12.5% (active)
5,O=C1/C(=C/c2ccc(F)cc2)CN(C(=O)C(Cl)Cl)C/C1=C\c1ccc(F)cc1,-61.1% (active)
6,COc1cc(/C=C2\CN(S(=O)(=O)c3ccccc3)C/C(=C\c3cc(CN4CCCCC4)c(O)c(OC)c3)C2=O)cc(CN2CCCCC2)c1O,71%
7,CCCCNC(=O)Oc1ccc(/C(=C(/C)Cc2ccc(OC)cc2)c2ccc(OCCN3CCCCCC3)cc2)cc1,79.1%
8,Cc1ccc(-c2csc(N(C(=O)N3CCN(c4cc5c(cc4F)c(=O)c(C(=O)O)cn5C4CC4)CC3)c3ccccc3)n2)cc1,1.23% (active)
9,Cc1ccc(/C=C/C(=O)c2ccc(-n3cc(CN4CCN(c5cc6c(cc5F)c(=O)c(C(=O)O)cn6C5CC5)CC4)nn3)cc2)cc1,77.6%
10,COc1ccc(C#Cc2ccc(=O)oc2-c2cc(OC)c(OC)c(OC)c2)cc1O,44%
11,CCOC(=O)c1[nH]c2c(c1C)-c1[nH]c(=O)c(S(=O)(=O)c3ccccc3)cc1SC2,21.2% [100 µM]
12,Cc1ccc(C2CC(c3nc(-c4ccc(Cl)cc4)oc3C)=NN2C(=O)c2ccncc2)cc1 (stereo not given),72.3%
13,CCNc1ccc(-c2nc3ccccc3n3cccc23)cc1,66.2%
14,CCN1C(=O)N(CC)C2C1NN=c1s/c(=C\c3ccc(C(F)(F)F)cc3)c(=O)n12 (stereo not given),30.9%
15,c1ccc(CCNc2c3ccccc3nc3ccccc23)cc1,53.2%
16,CCCCCCCC/C=C\CCCCCCCCOc1ccc(CC(=O)NCC[N+]2(C)CCOCC2)cc1,57.5%
17,CNCc1cccc2c1OCCOCCOCCNS(=O)(=O)c1ccc(cc1)-c1cnc(N)c(n1)C(=O)N2,23.2%
18,Cc1ccc(-c2csc(NC(=O)c3ccccc3CN3C(=O)c4ccccc4C3=O)n2)cc1,76.6%
19,CCN1CCN(C(=O)[C@]23CC[C@@H](C)[C@H](C)[C@@H]2C2=CC[C@@H]4[C@@]5(C)C/C(=C/c6cccnc6)C(=O)C(C)(C)[C@@H]5CC[C@@]4(C)[C@]2(C)CC3)CC1,33.8%
20,Oc1c(CN2CCOCC2)cc(COCc2ccccc2)c2cccnc12,-25.7% (active)

# From PubChem BioAssay (NCI)
